Source: PubChem
Only some compounds are listed: those with a hit (about 6.5% of all), similar ones and a draw of the others.
VACV mCherry inh = qHTS for Stage-Specific Inhibitors of Vaccinia Orthopoxvirus: mCherry Reporter Primary qHTS; Potency, µM (titrated, usually from 36.5 µM), without a hit: top-dose activity change, negative = inhibition, hits mostly inhibitors; Vaccinia virus mCherry reporter infection, fluorescence; hit rate 0.63% among 310,000; calls by dose curve; tested in A549 cells; also: potency is read from the fitted curve at half-maximal effect; nearly all actives have a fitted effect of over 35% in size
FMDV antiviral = High Throughput Screening for Foot and Mouth Disease Virus Antivirals. AID 1159524, 2015. FMDV antiviral cell-based qHTS. Potency, µM (titrated, usually from 57.9 µM), inactives show at the highest dose activity change, negative = inhibition, usual class: inhibitors. hit rate 1.2% among 410,000; calls by dose curve; tested in HEK293T cells; also: read-out not given here; potency is read from the fitted curve at half-maximal effect; nearly all actives have a fitted effect of over 45% in size
HCMV inh = qHTS Assay for inhibitors of the human cytomegalovirus (HCMV); HFF cells, HCMV-luciferase reporter, 72 h; hits give low values; hit rate 4.5% among 410,000; activity change, negative = inhibition, % at 57.5 µM; AID 1259415, 2018; in the data active = activity change below about -60%; inconclusive = no clear call, values can overlap the other calls; inactive = above about -39%
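HFF cells seeded 16 h at 37C, treated with compounds, infected with luciferase-reporter HCMV at MOI 1 PFU/cell; luciferase read at 72 h post infection, normalized to buffer-only and Salinomycin controls.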
VACV Venus inh = qHTS for Stage-Specific Inhibitors of Vaccinia Orthopoxvirus: Venus Reporter Primary qHTS. Vaccinia virus Venus reporter expression, fluorescence. Potency, µM (top dose mostly 36.5 µM), without a hit: top-dose activity change, negative = inhibition, most hits filed as inhibitors. hit rate 0.46% among 330,000; calls by dose curve; tested in A549 cells; also: potency is read from the fitted curve at half-maximal effect; nearly all actives have a fitted effect of over 30% in size
Lassa entry inh = qHTS for Inhibitors of binding or entry into cells for Lassa Virus; Lassa virus pseudotype entry inhibition, cell reporter; Potency, µM (highest dose often 37.9 µM), for the others: at the highest dose activity change, negative = inhibition, hits mostly inhibitors; hit rate 1.2% among 300,000; calls by dose curve; tested in HEK293 cells; also: potency is read from the fitted curve at half-maximal effect; nearly all actives have a fitted effect of over 50% in size
MARV entry inh = qHTS for inhibitors of binding or entry into cells for Marburg Virus. Marburg virus pseudotyped entry inhibition, cell reporter. Potency, µM (doses to about 37.8 µM), for the others: at the highest dose activity change, negative = inhibition, actives largely listed as inhibitors. hit rate 1.8% among 300,000. AID 540276, 2011; calls by dose curve; tested in HEK293 cells; also: potency is read from the fitted curve at half-maximal effect
The depositor's hits bear a star; i = inactive; u = inconclusive; x = no result given; [ ] = dose if it differs, or a comment. % is scaled to controls: 0 for no effect and ±100 for the full control effect.

SMILES	VACV mCherry inh	FMDV antiviral	HCMV inh	VACV Venus inh	Lassa entry inh	MARV entry inh
Cc1ccc(Cn2c(C(=O)O)c(CNCc3ccccc3Cl)c3ccc(C)cc32)cc1	u	u	14.2	u	u	x
COc1ccccc1N1CCN(c2nc(CNC(=O)c3sc(C)nc3C)nc3ccccc23)CC1	-16.7%	u	x	-12.6%	x	x
CC(C)c1ccc(C(=O)CC2(O)C(=O)N(CCc3ccccc3)c3ccc(Cl)cc32)cc1 (stereo not drawn)	u	1.6%	-105.2*	-24.0%	u	u
COc1ccc(Cc2noc(CN3CCN(Cc4cccc(Cl)c4)CC3)n2)cc1OC	-7.8%	u	-37.3	-14.6%	u	u
CCCc1cc(=O)oc2c(CN3CCN(C)CC3)c(O)c(Cl)cc12	x	-4.9%	14.0	x	-2.8%	30.0%
COC(=O)C1=CN(C(C)C)C=C(C(=O)OC)C1c1cc(Br)c(OC)c(OC)c1	x	u	-0.1	x	4.11µM*	u
CCc1cccc(CC)c1NC(=O)C(Cc1ccccc1)NS(=O)(=O)c1cccc2nsnc12 (stereo not drawn)	-11.2%	11.9%	-8.8	-8.1%	-18.3%[46.1 µM]	u
Cc1ccc[n+](CC(=O)c2ccc(-c3ccccc3)cc2)c1	i	-19.9%	-68.4*	-9.9%	-7.0%	-11.7%
COc1cc(OC)c(OC)cc1CCC(C)NCCC(c1ccccc1)c1ccccc1 (stereo not drawn)	u	-13.5%	-60.1*	u	x	x
CC1(C)CC[C@]2(C(=O)O)CC[C@]3(C)C(=CC[C@@H]4[C@@]5(C)CC[C@H](O[C@@H]6O[C@H](C(=O)O)[C@@H](O)[C@H](O[C@@H]7OC[C@H](O)[C@H](O)[C@H]7O)[C@H]6O)C(C)(C)[C@@H]5CC[C@]43C)[C@@H]2C1	u	-66.2%	-100.4*	7.94µM*	x	x
CC[C@@]1(O)C(=O)OCc2c1cc1n(c2=O)Cc2cc3c(CN(C)C)c(O)ccc3nc2-1	u	-11.7%	-97.3*	u	x	x
Cc1cc(=O)c(C(=O)NCCCc2ccncc2)c2n1-c1ccccc1SC(c1cccs1)C2 (stereo not drawn)	-6.3%	-8.7%	x	-3.7%	x	x
CSc1ccc(/C=C/C(=O)c2c(O)cc(C)oc2=O)cc1	17.2%	-29.6%	-80.1*	33.9%	-26.5%[46.1 µM]	8.5%[46.1 µM]
CCCCNC(=O)c1cccc2c(=O)c(C)c(-c3ccccc3)oc12	i	0.0%	-67.8*	-17.9%	u	-23.1%
CCOc1ccccc1CNC(=O)C(CC)n1nc(C)c2c(C)n(-c3ccccc3)nc2c1=O (stereo not drawn)	-23.2%	u	-39.5	-21.3%	-21.7%[46.1 µM]	x
Cc1ccc(NC(=O)CC2CC2)cc1-c1ccc(C(=O)NCC2CC2)cc1	x	x	x	x	3.97µM*	x
CCN(c1ccc(OC)cc1)c1ncnc2nc[nH]c12	-13.7%	0.0%	-88.2*	-12.3%	x	x
COc1cccc(/C=C2\SC(=O)N(CC(=O)NC3C=CS(=O)(=O)C3)C2=O)c1 (stereo not drawn)	x	-29.4%	-69.1*	x	x	x
C/C(=N\Nc1ccc(F)cc1F)c1ccccc1O	-19.2%	43.7%	-68.9*	-3.5%	x	4.6%[46.1 µM]
O=C(NCCc1cnc[nH]1)c1cccs1	x	11.9%	-6.2	x	x	x
Cc1ccc(CSc2cn(CC(=O)N3CCCCC3)c3ccccc23)cc1	-17.2%	16.5%	u	-16.0%	u	x
O=C(NCc1ccc2c(c1)OCO2)Nc1ccc(Cl)cc1	x	33.8%	-1.3	x	x	x
Cn1nnnc1SC1CC(=O)N(c2ccccc2)C1=O (stereo not drawn)	i	1.0%	10.5	3.7%	-16.6%	u
COc1ccc(OCC(=O)N2c3ccc(C)cc3C3CN(C)CCC32)cc1 (stereo not drawn)	-14.1%	7.5%	3.6	4.8%	-3.0%	-0.4%[46.1 µM]
COc1ccc(C[C@@H]2C(=O)N[C@H](C)C(=O)N(C)[C@@H]3Cc4ccc(cc4)Oc4cc(ccc4O)C[C@H](C(=O)N[C@@H](C)C(=O)N[C@H](C)C(=O)N2C)N(C)C3=O)cc1	158µM*	x	x	0.282µM*	x	x
SMILES	VACV mCherry inh	FMDV antiviral	HCMV inh	VACV Venus inh	Lassa entry inh	MARV entry inh
Cc1ccc2c(c1)c1ncnc(N3CCN(c4ccccc4)CC3)c1n2C	x	20µM*	86.9	-8.9%	u	0.4%
CN1CCN(CCOC2c3ccccc3CSc3ccc(Cl)cc32)CC1 (stereo not drawn)	u	-22.1%	-37.1	u	20.6µM*	u
CCOc1ccc(-n2c(/C=C/c3cccc(F)c3)nc3cc(OC)c(OC)cc3c2=O)cc1	-28.0%	u	-38.7	-24.7%	16.9%[46.1 µM]	x
CCc1ccc(Sc2cc(C(=O)O)c3ccccc3n2)cc1	-3.1%	13.6%	-16.4	-5.3%	-28.6%[46.1 µM]	x
COc1ccc(-c2csc3ncnc(Nc4ccc(OC)c(OC)c4)c23)cc1	11.9%	u	u	-18.1%	-42.4%[46.1 µM]	x
O=C(Nc1nc2ccccc2[nH]1)c1ccccc1	x	-26.0%	39.2	-6.8%	u	u
Cc1ccc(NC(=O)CSc2nnc3[nH]c(=O)cc(-c4ccccc4)n23)cc1Cl	i	9.2%	23.2	-17.2%	25.5%[46.1 µM]	x
O=C(O)c1cc(-c2ccccc2)n(-c2ccccc2C(=O)O)n1	-10.0%	12.5%	-99.9*	-7.5%	5.8%	17.1%
CCOc1ccc(N(C(=O)/C=C/C(=O)Nc2cc(C)on2)C(C(=O)NC2CCCC2)c2ccccc2C)cc1 (stereo not drawn)	x	u	-93.2*	x	x	x
O=c1c(Br)c(Br)cnn1-c1ccccc1	u	14.1µM*	-97.2*	u	u	u
O=C(c1cccc(F)c1)N1CC(=O)N2[C@@H](CO)[C@@H](c3ccc(Br)cc3)[C@@H]2C1	x	x	-0.4	x	x	x
CC(C)c1nnc(NC(=O)CCS(=O)(=O)Cc2ccccc2)s1	-20.3%	-10.6%	8.0	-11.4%	0.1%[46.1 µM]	3.8%[46.1 µM]
COc1ccc2cc(C(=O)N/N=C/c3sc4ccccc4c3O)ccc2c1	-28.2%	u	-98.1*	-18.4%	u	u
CCn1cc(CN2CCCC(CO)(Cc3ccc(F)cc3)C2)c2ccccc21 (stereo not drawn)	u	-21.9%	-63.6*	-3.4%	-23.7%[46.1 µM]	u
COc1ccc(-c2nc(SCC(=O)NC3CCCC3)c(-c3ccc(C)cc3)[nH]2)cc1OC	-14.4%	0.0%	-0.3	-15.6%	u	u
Cc1ccc(-n2c(SCC(=O)O)nc3sc4c(c3c2=O)CCCC4)cc1	-12.1%	-7.9%	42.3	-14.5%	u	11.8%[46.1 µM]
CCNC(=S)NC1CC2CCC(C1)N2Cc1ccccc1 (stereo not drawn)	-20.5%	x	-16.8	-22.9%	-0.3%	0.92µM*
NC1N=CC(c2cc3ccccc3oc2=O)S1 (stereo not drawn)	x	x	x	x	x	-13.5%[46.1 µM]
COc1ccc(Cl)cc1NC(=O)c1noc2c1CCc1ccccc1-2	-15.3%	-32.4%	3.1	-12.2%	u	-4.7%[46.1 µM]
COc1ccc(-c2c(C(C)=O)c(C)nc3sc4c(=N)n(N)cnc4c23)cc1	7.08µM*	-4.1%	u	12.6µM*	u	-15.5%
COc1ccc(/C=C/C(=O)c2ccc(C)c([N+](=O)[O-])c2)cc1O	-18.3%	-26.3%	24.0	-22.1%	u	u
